The values below come from PubChem BioAssay AID624330 (Southern Research Specialized Biocontainment Screening …, 2012).

Hit rate of the full screen: of about 340,000 compounds, about 2,100 (0.62%) were called active. A selection follows. Measured potencies and affinities stand elsewhere. Unmarked numbers belong to inactive results.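 Rule for the calls: active = first-screen hits whose inhibition reached a set limit at any dose in the follow-up dose series; inconclusive = inhibition above the set first-screen limit but never retested; inactive = the rest.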

For this assay, the target named is Rac GTPase-activating protein 1 (Homo sapiens) (UniProt Q9H0H5). Nature of the assay: MgcRacGAP GTPase-activating activity inhibitors, confirmation, biochemical, ADP Hunter fluorescence, primary and confirmatory (AID 624330).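 Note: fluorescence reports GDP produced by GAP-driven GTP hydrolysis.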 Conditions: MgcRacGAP-stimulated Rac1 GTP hydrolysis, at 30 µM, hits give high values, GST-tagged Rac1 F28L mutant substrate.
Rac GTPase-activating protein 1 (Homo sapiens), sequence (Q9H0H5 whole entry, looked up): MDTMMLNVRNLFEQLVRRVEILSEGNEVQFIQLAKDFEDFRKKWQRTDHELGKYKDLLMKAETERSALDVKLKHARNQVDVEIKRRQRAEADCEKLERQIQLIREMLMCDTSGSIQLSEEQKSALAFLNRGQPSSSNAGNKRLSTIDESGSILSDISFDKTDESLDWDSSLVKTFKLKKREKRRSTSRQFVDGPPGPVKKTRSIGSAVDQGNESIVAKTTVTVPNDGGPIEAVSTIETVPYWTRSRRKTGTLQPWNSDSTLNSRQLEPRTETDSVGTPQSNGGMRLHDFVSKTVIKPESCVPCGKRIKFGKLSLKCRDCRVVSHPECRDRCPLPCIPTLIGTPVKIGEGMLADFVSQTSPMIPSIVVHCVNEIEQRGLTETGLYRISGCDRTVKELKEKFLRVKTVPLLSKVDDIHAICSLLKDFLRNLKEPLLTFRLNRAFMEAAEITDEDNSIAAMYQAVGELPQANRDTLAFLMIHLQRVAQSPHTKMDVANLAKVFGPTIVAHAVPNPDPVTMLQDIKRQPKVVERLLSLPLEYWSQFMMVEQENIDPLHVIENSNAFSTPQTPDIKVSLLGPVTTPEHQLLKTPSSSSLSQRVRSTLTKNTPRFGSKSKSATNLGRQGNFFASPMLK
In general, inhibition refers to the relative decrease from the control value, in per cent. For the compound `CCS(=O)(=O)N1Cc2ccccc2CC1C(=O)N(C)Cc1ccc(OC)cc1OC` (stereo unspecified), the inhibition is 5.19%.
For `CCOc1cccc(-c2c(C(=O)N/N=C/c3ccc(C)s3)nnn2-c2nonc2N)c1` the value was 0.29%; for `COc1ccc(C2SCCN2S(=O)(=O)c2ccc(F)cc2)cc1OC` (stereo unspecified), 6.1%.
The figure for `O=C(NCCCN1CCCC1=O)c1cccc(S(=O)(=O)N2CCN(c3ccc(F)cc3)CC2)c1` is 1.69%.
The figure for `COc1ccc(Nc2c3ccccc3nc3ccccc23)cc1` is 17.9%; for `COc1cccc(CNc2cnc3ccccc3c2)c1O` it is 1.26%.
In the case of `COc1ccc2[nH]c(=O)c(CNc3ccccc3)cc2c1`, the inhibition is 9.73%.
The figure for `COc1ccc(NC(=O)CSc2nc3ccccc3cc2Cc2ccccc2)cc1` is 3.45%; for `CCOc1ccc(NCc2cc3cc(OC)ccc3[nH]c2=O)cc1` it is 15.8%; for `COc1ccc(C(=O)NCc2cc(C)nc3ccccc23)cc1` it is -16.4%.
The figure for `COc1ccc(-c2cccc([C@H]3[C@@H]4C=CCC[C@@]4(C)C(=O)N3Cc3ccccc3)c2)cc1` is 12.4%; for `Cc1cccc(C(=O)Nc2cc(NC(=O)c3cccs3)ccc2C)c1` it is 5.54%; for `CCOc1ccccc1CN1CCN(C2CCSCC2)CC1CCO` (stereo unspecified) it is 7.4%.
For `CN(CC(=O)Nc1ccc(SC(F)F)cc1)C1CCCCC1` the value was 9.96%; for `Nc1ccc2cn[nH]c2c1`, 2.65%.
With `Nc1ccc2nc(-c3cccc(-c4nc5ccc(N)cc5[nH]4)n3)[nH]c2c1`, the inhibition is 16.5%.
The figure for `COc1ccc(-c2cc(CCCC(=O)NCCc3ccc(OC)cc3OC)no2)cc1` is -0.07%.
For `Cc1sc2nc(CN3CCOCC3)nc(N3CCC(C(N)=O)CC3)c2c1C` the value was -3.61%; for `Cc1sc2nc(CN3CCOCC3)nc(Cl)c2c1C`, 5.87%; for `CCC(=O)Nc1cccc(NC(=O)CSc2nc3c(c(=O)n(C)c(=O)n3C)n2C)c1`, 7.76%.
For `O=C(COc1ccc2ccc(=O)oc2c1)N1CCc2ccccc21` the value was -9.6%; for `CC(N=c1ccccn1C(=O)Nc1cccc(C(F)(F)F)c1)c1ccco1` (stereo unspecified), 2.17%; for `CCN(CC(=O)NC(=O)NCc1ccccc1)Cc1ccccc1`, 3.08%.
Take `O=C(CN1CCCCC1)NN(Cc1ccccc1)c1ccccc1`: the inhibition is 10.1%.
Take `CN1CCN(CC(=O)NN(Cc2ccccc2)c2ccccc2)CC1`: the inhibition was 31.6%.
With `CC(C)(O)C(=O)NN(Cc1ccccc1)c1ccccc1`, the inhibition was 4.09%.
The figure for `CCCc1cc(=O)[nH]c(SCC(=O)c2cc(C)n(CC3CCCO3)c2C)n1` (stereo unspecified) is 4.29%.
The figure for `Cc1ccc(S(=O)(=O)NC(C)C(=O)N2CCOCCOCCOCCOCC2)cc1` (stereo unspecified) is 9.08%; for `CCc1ccc(NC(=O)C2CCN(S(=O)(=O)c3ccc4c(c3)NC(=O)CO4)CC2)cc1` it is -14%; for `COc1cc(/C=C2\C(=O)ON=C2c2ccccc2)cc(OC)c1OC` it is 15%.
The figure for `O=C1/C(=C/c2ccc([N+](=O)[O-])cc2)C=C(c2ccccc2)N1c1ccccc1` is 15.2%; for `Cn1c(-c2ccccc2)cc(=O)c2ccccc21` it is 12.4%; for `Cn1c(=O)cc(-c2ccccc2)c2ccccc21` it is 5.87%.
Turning to `COc1cc(/C=C(/C(=O)O)c2ccc(-c3ccccc3)cc2)cc(OC)c1OC`, the inhibition is 7.82%.
The figure for `CC(C)n1c2ccccc2c2cc([N+](=O)[O-])ccc21` is 10.7%; for `CC(=O)Nc1ccc(NC(=O)CSc2nnc(-c3cccs3)n2C)cc1` it is 5.9%.
For `O=C(/C=C/c1cccc([N+](=O)[O-])c1)NCc1ccccc1` the value was 2.96%.
For `CCCCOc1cccc(/C=C(\C#N)C(=O)NC2CC2)c1` the value was 4.72%; for `CC(C)(C)OC(=O)C[C@@H]1C/C=C\C[C@@H](CC(=O)N[C@H](CO)Cc2ccccc2)C(=O)N2CCC[C@@H]2COC1=O`, 4.93%; for `CN(CCO)c1ncnc2c1sc1nc(N3CCOCC3)c3c(c12)CCC3`, 13.9%.
With `O=C(CCl)N(c1ccccc1)c1ccccc1`, the inhibition is 5.65%.
The figure for `Cc1cc(C(=O)NNC(=O)C2CCCC2)c(C)o1` is 4.19%; for `Cc1cnc(NC(=O)c2cccs2)s1` it is 0.1%.
For `NC(=O)C[C@H](N)c1cn([C@@H](CC(N)=O)C(=O)N2CCNCC2)nn1`, the inhibition was -0.03%.
For `CN(CC1CCCN(CCc2ccc(Cl)cc2)C1)C(=O)C(=O)c1ccco1` (stereo unspecified) the value was 6.85%; for `Cc1ccn2cc(C(=O)N3CCN(c4cnn(-c5ccccc5)c(=O)c4Cl)CC3)nc2c1`, 2.32%; for `O=C(NCc1ccccc1)NS(=O)(=O)c1ccccc1Cl`, 2.6%.
For `CCCCCCCCCCCCCCCC[N+](C)(C)CCl` the value was 15.1%.
As for `CCCCCCCCCCCCCCCC[N+](C)(C)CC`, the inhibition was 18.7%.
As for `COc1ccc(CNC(=O)C(C)N(Cc2ccco2)C(=O)c2snc(C(N)=O)c2N)cc1` (stereo unspecified), the inhibition is -8.32%.
`C=CCNCC(=O)N1N=C(c2ccc3ccccc3c2)CC1c1ccc(OC)cc1` (stereo unspecified): the inhibition is 6.55%.
Turning to `COc1ccc(C2CC(c3ccc4ccccc4c3)=NN2C(=O)CSc2ncccn2)cc1` (stereo unspecified), the inhibition is 7.23%.
As for `CN(C)CC1CCC/C(=C\c2ccc(OC(=O)c3ccc(Cl)cc3)cc2)C1=O` (stereo unspecified), the inhibition was 2.37%.
For `COc1ccc(CCNC(=O)CCOc2ccc(C(C)(C)C)cc2)cc1OC` the value was 3.35%.
The figure for `Cc1nnc(NC(=O)c2ccco2)s1` is 4.57%.
For the compound `CC(=O)Nc1nnc(C)s1`, the inhibition was 9.89%.
The figure for `Cc1ccc(-c2nnc(NC(=O)c3ccco3)s2)cc1` is 6.39%; for `CC(=O)Nc1nnc(S(N)(=O)=O)s1` it is 1.42%; for `CC(C)c1ccc(CNC(=O)C(=O)NCC2CCCO2)cc1` (stereo unspecified) it is 14.8%.
Regarding `Cc1cc(NS(=O)(=O)c2ccc(NC(=O)COc3ccccc3[N+](=O)[O-])cc2)no1`, the inhibition was 7.5%.
For `CN(C)CCC1Sc2ccccc2Oc2ccccc21` (stereo unspecified) the value was 17.5%; for `CC1c2ccccc2SC(CCCN(C)C)c2ccccc21` (stereo unspecified), 5.84%; for `Cc1onc(-c2c(F)cccc2Cl)c1C(=O)NCc1cccs1`, 5.78%.
On to `COc1ccc(S(=O)(=O)N(C)CC(=O)NCCC2=CCCCC2)cc1`, for which the inhibition is 4.26%.
The figure for `O=c1[nH]c(/C=C\c2cccc(O)c2)nc(O)c1[N+](=O)[O-]` is 13.1%; for `O=[N+]([O-])c1ccc2oc(/C=C/c3ccc(O)cc3)nc2c1` it is 13.2%; for `NS(=O)(=O)c1ccc(NC(=S)NNC(=O)c2ccc(Br)o2)cc1` it is 4.44%.
For `COc1ccc(Cl)cc1NC(=O)CN(C)CC(=O)Nc1ccc(Br)cc1` the value was 3.57%; for `O=C(NN1C(=O)/C(=C\c2cccnc2)SC1=S)c1ccco1`, 13.7%; for `CCOc1ccc(NC(=O)CSc2nnc(C3CC3)n2C)cc1S(=O)(=O)N1CCCCC1`, 8.28%.
As for `COc1ccc(Br)cc1CN1CCN(C(=O)c2ccc(OC)c(OC)c2)CC1`, the inhibition was 21%.
For `COc1ccc(OC)c(CN2CCN(C(=O)c3ccc(F)cc3)CC2)c1` the value was 25%.
For `COc1ccccc1C(=O)N1CCN(C(=O)c2ccncc2)CC1` the value was 1.76%.
The figure for `COc1ccccc1N1CCN(C(=O)c2ccncc2)CC1` is -0.56%.
Take `CCCCOc1ccc(/C=C/C(=O)N(CC)CC(=O)Nc2ccc3c(c2)OCCO3)cc1OC`: the inhibition was 11.7%.
The figure for `C/C(Cn1nc([N+](=O)[O-])cc1C)=N\NC(=O)COc1ccc(Cl)cc1Cl` is 6.26%; for `Cc1ccccc1NC(=O)c1c(C)nn(-c2ccccc2)c1Cl` it is 8.16%.
`O=C(CSc1ncccn1)NCC1CCCO1` (stereo unspecified): the inhibition is 4.06%.
`COc1cc(OC)c(OC)cc1/C=N/Nc1nc2ccccc2[nH]1`: the inhibition is 12.8%.
For `COc1cc(/C=N/Nc2nc3ccccc3[nH]c2=O)ccc1O` the value was 15.8%; for `COc1cc(/C=N\Nc2nc3ccccc3[nH]2)cc(OC)c1OC`, 29%; for `COc1ccc(O)c(/C=N/Nc2nc3ccccc3[nH]2)c1`, 1.94%.
Consider `COc1ccc(NC(=O)c2c(C)nn(Cc3ccccc3)c2Cl)cc1S(=O)(=O)N1CCOCC1`, for which the inhibition is 2.08%.
For `Cc1ccc(S(=O)(=O)N2CCC(C(=O)OC(C)C(=O)N3CCOCC3)CC2)cc1` (stereo unspecified), the inhibition is 4.25%.
With `CCc1ccc(NC(=O)c2n[nH]c(=O)c3ccccc23)cc1`, the inhibition was 2.23%.
For `COc1ccc(N2CCN(C(=O)CCN3C(=O)C4C5C=CC(C5)C4C3=O)CC2)cc1` (stereo unspecified) the value was 10.9%.
For `CCn1cc(CNC(=O)C2CCC(=O)N(CCc3cccc(F)c3)C2)cn1` (stereo unspecified), the inhibition is 4.69%.
For `CCCNC(=O)COC(=O)C1CCN(S(=O)(=O)c2ccc3c(c2)OCCO3)CC1` the value was 2.29%; for `O=C(CN1CCN(c2ccc(F)cc2)CC1)NCC1CCCO1` (stereo unspecified), 12.3%.
For `O=C(CCCC(=O)NCC1CCCO1)NCC1CCCO1` (stereo unspecified) the value was 7.04%; for `COc1ccccc1CC(=O)NCC1CCCO1` (stereo unspecified), 14.3%; for `O=C(CSCSCC(=O)NCC1CCCO1)NCC1CCCO1` (stereo unspecified), 9.35%.
On to `Cc1cccc(C(C)C)c1NC(=O)Cc1ccc(S(=O)(=O)N2CCOCC2)s1`, for which the inhibition was 6.93%.
For `COCCC(=O)N1CCCC(CCC(=O)NCc2ccc(F)c(F)c2)C1` (stereo unspecified) the value was 4.17%; for `COc1ccc2nc3cc([N+](=O)[O-])ccc3c(NNc3ccc([N+](=O)[O-])cc3)c2c1`, 1.37%.
The figure for `COc1cc2c(cc1OC)-c1cc(NC3CC3)nc(=O)n1CC2` is 3.36%.
